Data from PubChem BioAssay AID1159580 (chemical genetic matrix, 2015).
Among all 5,500 compounds or so, about 2,000 (36%) were called active. Roughly 18% stayed inconclusive and do not appear here. Rule as the data show it: active = normalized growth mostly below about 0.91 (no sharp cut-off); inconclusive = no clear call, values can overlap the other calls; inactive = mostly above about 0.92. Some of the results follow.

Assay: chemical genetic growth profiling, strain panel (AID 1159580);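 also: tested at 20 µM; growth read once vehicle control cultures reached saturation at 30 °C; 1 = growth at the plate median or of vehicle wells; lower values mean less growth of the strain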
Conditions: growth OD

Measured: normalized growth

CNCc1ccccc1
inactive: S. cerevisiae deletion strains, locus YJR066W, strain TOR1, active compounds read low 0.978 | S. cerevisiae deletion strains, locus YKL009W, strain mrt4, active compounds read low 0.999 | S. cerevisiae deletion strains, locus YKL068W, active compounds read low 0.981 | S. cerevisiae deletion strains, locus YKL085W, strain MDH1 (second series), active compounds read low 0.976 | S. cerevisiae deletion strains, locus YKL085W, strain MDH1, active compounds read low 0.976 | S. cerevisiae deletion strains, locus YKL160W, strain elf1, active compounds read low 1 | S. cerevisiae deletion strains, locus YKL190W, strain CNB1, active compounds read low 0.996 | S. cerevisiae deletion strains, locus YKR001C, strain vps1, active compounds read low 1.04 | S. cerevisiae deletion strains, locus YKR026C, strain gcn3, active compounds read low 1.03 | S. cerevisiae deletion strains, locus YKR091W, strain srl3, active compounds read low 1.02 | S. cerevisiae deletion strains, locus YLL001W, strain dnm1, active compounds read low 1.02 | S. cerevisiae deletion strains, locus YLL026W, active compounds read low 1.01 | S. cerevisiae deletion strains, locus YLL041C, strain sdh2, active compounds read low 1.02 | S. cerevisiae deletion strains, locus YLR027C, strain aat2, active compounds read low 0.997 | S. cerevisiae deletion strains, locus YLR039C, strain RIC1, active compounds read low 1.01 | S. cerevisiae deletion strains, locus YLR058C, strain SHM2, active compounds read low 0.973 | S. cerevisiae deletion strains, locus YLR102C, strain apc9, active compounds read low 0.99 | S. cerevisiae deletion strains, locus YLR113W, strain HOG1, active compounds read low 0.981 | S. cerevisiae deletion strains, locus YLR221C, strain rsa3, active compounds read low 1.01 | S. cerevisiae deletion strains, locus YLR258W, strain gsy2, active compounds read low 1.03 | S. cerevisiae deletion strains, locus YLR262C, strain YPT6 (second series), active compounds read low 1.01 | S. cerevisiae deletion strains, locus YLR262C, strain YPT6, active compounds read low 1 | S. cerevisiae deletion strains, locus YLR268W, strain sec22, active compounds read low 1.03 | S. cerevisiae deletion strains, locus YLR320W, strain mms22, active compounds read low 1.02 | S. cerevisiae deletion strains, locus YLR330W, strain CHS5, active compounds read low 0.999 | S. cerevisiae deletion strains, locus YLR342W, strain FKS1 (second series), active compounds read low 1.05 | S. cerevisiae deletion strains, locus YLR342W, strain FKS1, active compounds read low 1.02 | S. cerevisiae deletion strains, locus YLR357W, strain rsc2, active compounds read low 1.02 | S. cerevisiae deletion strains, locus YLR370C, strain arc18, active compounds read low 1.02 | S. cerevisiae deletion strains, locus YLR371W, strain rom2, active compounds read low 0.999 | S. cerevisiae deletion strains, locus YLR384C, strain iki3, active compounds read low 1 | S. cerevisiae deletion strains, locus YLR418C, strain cdc73, active compounds read low 0.991 | S. cerevisiae deletion strains, locus YML016C, strain PPZ1, active compounds read low 0.996 | S. cerevisiae deletion strains, locus YML032C, strain rad52, active compounds read low 0.949 | S. cerevisiae deletion strains, locus YML120C, strain ndi1, active compounds read low 1.02 | S. cerevisiae deletion strains, locus YML124C, strain tub3, active compounds read low 0.983 | S. cerevisiae deletion strains, locus YMR058W, strain fet3, active compounds read low 0.97 | S. cerevisiae deletion strains, locus YMR078C, strain ctf18, active compounds read low 0.987 | S. cerevisiae deletion strains, locus YMR125W, strain sto1, active compounds read low 1.02 | S. cerevisiae deletion strains, locus YMR129W, active compounds read low 1.02 | S. cerevisiae deletion strains, locus YMR205C, strain PFK2, active compounds read low 1.03 | S. cerevisiae deletion strains, locus YMR223W, strain ubp8, active compounds read low 0.969 | S. cerevisiae deletion strains, locus YMR231W, strain pep5, active compounds read low 0.99 | S. cerevisiae deletion strains, locus YMR263W, strain SAP30, active compounds read low 0.992 | S. cerevisiae deletion strains, locus YMR307W, strain GAS1, active compounds read low 0.914 | S. cerevisiae deletion strains, locus YNL067W, strain RPL9B, active compounds read low 0.984 | S. cerevisiae deletion strains, locus YNL071W, strain lat1, active compounds read low 1.03 | S. cerevisiae deletion strains, locus YNL153C, strain GIM3, active compounds read low 0.978 | S. cerevisiae deletion strains, locus YNL183C, strain NPR1, active compounds read low 0.91 | S. cerevisiae deletion strains, locus YNL209W, strain ssb2, active compounds read low 1.01 | S. cerevisiae deletion strains, locus YNL233W, strain BNI4, active compounds read low 1.01 | S. cerevisiae deletion strains, locus YNL248C, strain rpa49, active compounds read low 1.03 | S. cerevisiae deletion strains, locus YNL250W, strain rad50, active compounds read low 0.981 | S. cerevisiae deletion strains, locus YNL271C, strain bni1, active compounds read low 0.994 | S. cerevisiae deletion strains, locus YNL298W, strain CLA4, active compounds read low 0.988 | S. cerevisiae deletion strains, locus YNL307C, strain MCK1, active compounds read low 1.01 | S. cerevisiae deletion strains, locus YNL322C, strain KRE1 (second series), active compounds read low 1.02 | S. cerevisiae deletion strains, locus YNL322C, strain KRE1, active compounds read low 0.994 | S. cerevisiae deletion strains, locus YNR049C, strain mso1, active compounds read low 1.02 | S. cerevisiae deletion strains, locus YNR052C, strain pop2, active compounds read low 0.991 | S. cerevisiae deletion strains, locus YOL006C, strain TOP1, active compounds read low 1.1 | S. cerevisiae deletion strains, locus YOL012C, strain htz1 1.52 | S. cerevisiae deletion strains, locus YOL147C, strain pex11, active compounds read low 0.989 | S. cerevisiae deletion strains, locus YOR001W, strain rrp6, active compounds read low 1.01 | S. cerevisiae deletion strains, locus YOR061W, strain CKA2, active compounds read low 0.983 | S. cerevisiae deletion strains, locus YOR069W, strain VPS5, active compounds read low 1 | S. cerevisiae deletion strains, locus YOR070C, strain gyp1, active compounds read low 1.01 | S. cerevisiae deletion strains, locus YOR080W, strain dia2, active compounds read low 1.02 | S. cerevisiae deletion strains, locus YOR083W, strain WHI5, active compounds read low 1.01 | S. cerevisiae deletion strains, locus YOR106W, strain vam3, active compounds read low 1.04 | S. cerevisiae deletion strains, locus YOR136W, strain idh2, active compounds read low 0.996 | S. cerevisiae deletion strains, locus YOR144C, strain elg1, active compounds read low 0.991 | S. cerevisiae deletion strains, locus YOR184W, strain ser1, active compounds read low 1 | S. cerevisiae deletion strains, locus YOR231W, strain MKK1, active compounds read low 0.987 | S. cerevisiae deletion strains, locus YOR265W, strain rbl2, active compounds read low 1.01 | S. cerevisiae deletion strains, locus YOR270C, strain vph1, active compounds read low 1.08 | S. cerevisiae deletion strains, locus YOR290C, strain snf2, active compounds read low 1.02 | S. cerevisiae deletion strains, locus YOR316C, strain cot1, active compounds read low 0.986 | S. cerevisiae deletion strains, locus YPL051W, strain arl3, active compounds read low 1 | S. cerevisiae deletion strains, locus YPL055C, strain LGE1, active compounds read low 0.993 | S. cerevisiae deletion strains, locus YPL078C, strain atp4, active compounds read low 1.02 | S. cerevisiae deletion strains, locus YPL106C, strain sse1, active compounds read low 1.01 | S. cerevisiae deletion strains, locus YPL240C, strain hsp82, active compounds read low 1.02 | S. cerevisiae deletion strains, locus YPL241C, strain CIN2, active compounds read low 0.995 | S. cerevisiae deletion strains, locus YPL256C, strain CLN2, active compounds read low 0.973 | S. cerevisiae deletion strains, locus YPR119W, strain clb2, active compounds read low 0.991 | S. cerevisiae deletion strains, locus YPR141C, strain kar3, active compounds read low 0.975 | S. cerevisiae deletion strains, locus YPR163C, strain tif3, active compounds read low 0.979 | S. cerevisiae deletion strains, locus YPR167C, strain met16, active compounds read low 0.982 | S. cerevisiae deletion strains, strain wtn01, active compounds read low 1.06 | S. cerevisiae strains, strain wild type, active compounds read low 0.992
